# Screening results deposited in PubChem BioAssay by several laboratories.
# Cdc25B inh: inhibitors of human Cdc25B phosphatase; P30305; recombinant Cdc25B, OMFP fluorescence Ex485/Em525; inhibition, %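 (compounds tested at 10 µM final in the well)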; 65,000 tested, 0.1% active; AID 368; in the data active = inhibition above about 50%
# M1 antag: blocks the rat M1 muscarinic receptor response to acetylcholine | P08482 | CHO-M1 cells, Fluo-4 calcium, ACh EC80 antagonist mode; stronger effect = lower value | B-score at 10 µM | 64,000 tested, 3.4% active | AID 628;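 active = calcium fluorescence response, raw or row-and-column corrected B-score, differing from the plate sample mean either way at a set confidence level, mostly lower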
# Target sequence (P08482 whole entry, looked up): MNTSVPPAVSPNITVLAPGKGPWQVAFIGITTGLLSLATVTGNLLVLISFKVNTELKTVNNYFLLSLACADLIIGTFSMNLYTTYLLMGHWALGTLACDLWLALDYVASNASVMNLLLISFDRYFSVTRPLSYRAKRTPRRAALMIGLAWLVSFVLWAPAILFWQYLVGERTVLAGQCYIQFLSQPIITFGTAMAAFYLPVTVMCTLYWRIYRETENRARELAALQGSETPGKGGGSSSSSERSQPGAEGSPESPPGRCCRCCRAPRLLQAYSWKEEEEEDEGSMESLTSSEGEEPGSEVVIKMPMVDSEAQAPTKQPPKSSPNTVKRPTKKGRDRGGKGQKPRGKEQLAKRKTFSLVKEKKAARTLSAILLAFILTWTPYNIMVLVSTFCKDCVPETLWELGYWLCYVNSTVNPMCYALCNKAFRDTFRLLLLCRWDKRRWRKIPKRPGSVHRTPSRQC
# Hsp90 inh: displaces geldanamycin probe from tumor Hsp90 | P07900 | NCI-N417 lysate Hsp90, Cy3B-geldanamycin FP displacement | inhibition, % at 30 µM | 64,000 tested, 0.35% active;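 active = inhibition above 50%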;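 also: 0% = tracer plus lysate wells and 100% = tracer alone without lysate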
# MKP-1 inh: inhibitors of human MKP-1 phosphatase; P28562; recombinant MKP-1, OMFP hydrolysis fluorescence; inhibition, %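 (compounds tested at a single concentration somewhere between 10 and 100 µM)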; 65,000 tested, 0.15% active; AID 374;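 active = inhibition above about 50%, limit read from the data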;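 also: 0% = DMSO max control wells and 100% = wells with enzyme stopped by NaOH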
# MMP13 inh: blocks human MMP13 activity. inhibition, % at 4 µM. 65,000 tested, 0.07% active. MMP-13 fTHP FRET cleavage, Mca fluorescence;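 active = inhibition above the mean of compound-free control plate wells plus 3 SD, cut at about 14% in these data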;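 also: 0% = DMSO wells and 100% = wells with reference MMP-13 inhibitor after basal subtraction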
# M1 agonist: agonists of M1 muscarinic receptor; B-score at 10 µM; 64,000 tested, 3% active; CHO-M1 cells, Fluo-4 calcium fluorescence, agonist mode; stronger effect = higher value; AID 626;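 active = fluorescence rise, raw or as B-score row- and column-corrected plate score, outside the 99.7% band of its plate's samples, either direction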
# M1 antag conf: M1 muscarinic receptor (rat) antagonism, confirmed. shares compounds with M1 antag. CHO-M1 cells, Fluo-4 calcium, ACh EC80 antagonism; stronger effect = lower value. calcium response (max-min fluorescence) at 10 µM. 1,700 tested, 43% active. AID 677;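 active = calcium response below the same-plate mean of wells given acetylcholine alone at its 80%-effect dose, minus 3 SD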;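 also: raw fluorescence intensity difference in arbitrary instrument units and not normalized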
# mGluR4 antag: selectivity test for M1 antagonists: human mGluR4 receptor; shares compounds with M1 antag; CHO-mGluR4 calcium flux, Fluo-4 fluorescence, glutamate EC80; stronger effect = lower value; fluorescence response (max-min) at 10 µM; 1,700 tested, 0.9% active;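 active = fluorescence response below the plate's average for near-maximal glutamate wells, less 3 SD of those wells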;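 also: raw unnormalized fluorescence span taken in the window right after glutamate addition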
# * hit, by the source's call; . = no result given; ! = not active in a repeat. This is a sample that favours compounds with a hit; in the whole collection about 6.1% have one here.
SMILES,Cdc25B inh,M1 antag,Hsp90 inh,MKP-1 inh,MMP13 inh,M1 agonist,M1 antag conf,mGluR4 antag
COCCn1c(C23CC4CC(CC(C4)C2)C3)n[nH]c1=S,-11.1,-2.83*,0.4,-12.1,-1.2,0.984,610,257
CC(C)OCCCNC(=O)c1cc2c(s1)CS(=O)(=O)C2,-8.1,-4.63*,-4.6,-6.2,3.5,-0.00114,625,239
O=C(O)c1cc(-c2cccs2)nc2cc3c(cc12)OCCO3,-7.3,-0.773*,-2.2,2.9,-421.8,-0.826,686,220
O=C(Nc1cccc(S(=O)(=O)C(F)F)c1)c1ccc(Cl)c(S(=O)(=O)N2CCOCC2)c1,-0.9,-2.24*,-1.3,-1.4,-3.2,1.04,588,104*
O=C(Nc1ccccc1C(=O)NCc1ccco1)NC1CCCCC1,-7.6,-3.12*,.,-2.1,-2.0,-0.038,639,243
COc1ccc2nc(NC(=O)CSc3nnc(-c4ccoc4C)n3C)sc2c1,-4.9,-11.3*,1.6,-6.9,-2.2,-0.311,492,185
CCCCOC(=O)c1[nH]c2c(c1C)C(=O)CC(c1cc(OC)c(OC)c(OC)c1)C2 (configuration not stated),-17.7,-0.507,-2.5,7.1,1.9,-0.00289,.,.
CCS(=O)(=O)N1CCC(C(=O)NCCN2CCN(Cc3ccccc3)CC2)CC1,-10.3,-3.36*,-1.4,6.1,-3.2,-0.0784,519,201
COc1nc(NC(C)=O)nc(C)c1Br,.,-10.4*,.,.,7.3,0.0136,598,257
CCN(Cc1ccccc1)C(=O)Cn1c(=O)n(CC(=O)NCc2ccco2)c(=O)c2sccc21,-1.1,-0.136,0.5,5.3,4.0,0.072,.,.
COc1ccc(S(=O)(=O)N(C)c2ccc(OCC(=O)Nc3cc(C)on3)cc2)cc1,-24.3,-2.75*,-3.0,-21.0,-6.1,-0.639,604,218
Cc1c(NC(=O)CSc2ccc3c(c2)OCCO3)c(=O)n(-c2ccccc2)n1C,-7.4,0.179,2.0,0.0,2.1,-0.532,.,.
CCOC(=O)C1CCN(C(=O)c2cc3cc4cc(OC)ccc4nc3o2)CC1,0.3,-3.19*,-1.2,-0.2,-94.1,5.06,432*,196
CNC(=O)c1cc2cc(Cl)cc(OC)c2oc1=O,-1.5,-0.619,-7.0,8.2,1.6,2.5,.,.
COc1ccc(CNC(=O)CSc2nnnn2-c2ccccc2)cc1,-6.9,-4.77*,0.3,13.4,3.2,0.147,655,249
CC1=CC(C)(C)N2C(=O)C3(SCC(=O)N3c3ccc(O)cc3)c3cc(C)cc1c32 (configuration not stated),0.6,0.549,-1.2,11.8,-0.1,-1.16,.,.
COC(=O)c1[nH]c2ccc(C)cc2c1NC(=O)CCN1CCN(C2CCCCC2)CC1,-5.3,-11.9*,-7.1,27.8,-28.2,0.92,98.8*,204
Cc1ccc(NC(=O)Cn2cccc2)c(Br)c1,-10.1,-2.92*,-1.5,6.8,1.3,0.369,566,247
COc1ccc2c(c1)[nH]c1c(C=Cc3ccccc3)nccc12,.,.,-7.5,.,.,.,.,.
O=C(N1CCN(CCO)CC1)N1c2ccccc2C=Cc2ccccc21,8.5,-3.2*,-1.4,-21.5,4.0,0.00642,437*,237
CCN1CCN(c2ncc(C(=O)Nc3cc(Cl)c(OC)cc3OC)c3ccccc23)CC1,-13.1,.,-3.1,17.7,0.6,.,.,.
Cc1cccc(NC(=O)c2sc(NC(=O)c3ccco3)c(C#N)c2C)c1C,-21.3,-2.47*,-4.6,-0.3,-0.3,-0.627,612,229
CCc1cc2c(N3CCN(c4ccccc4)CC3)ncnc2s1,-23.0,0.00617,1.4,-2.9,-1.1,-0.578,.,.
CCN1CCCC1CNC(=O)CSCc1nc(-c2ccccc2C)oc1C (configuration not stated),-7.3,-3.66*,0.6,32.7,5.9,-0.299,308*,242
COC(=O)c1cc(Br)c(=O)n(CCC2=CCCCC2)c1,0.5,-0.213,-11.0,-12.4,-2.8,-0.28,.,.
CCSc1nc2c([nH]c3ccccc32)c(=O)n1C,-50.0,-4.15*,-3.9,4.0,4.0,-0.122,443,214
CSC1=NCCN1C(=O)c1ccco1,-12.1,0.143,-2.4,9.6,1.6,0.484,.,.
